Experiment [1] can be described thus: Validation of Assay for Modulators of Lamin A Splicing (AID 1459; active = well fitted curve in the direction sought with a large enough effect in the signal ratio; the % refers to the signal ratio;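 note: cells exposed to compound for two days before reading; 0% is about no effect; ratio rise marks activators and ratio drop marks inhibitors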). In a few lines:
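Splicing correction is reported by an EGFP-containing lamin A minigene in stably transfected S3 HeLa cells, while DsRed2 controls for viability and nonspecific signal. Cells are exposed to compounds for 48 hrs before the GFP over RFP ratio is taken.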

The target of experiment [2] is DNA repair nuclease/redox regulator APEX1 (Homo sapiens) (UniProt P27695). Kind of experiment: qHTS Validation Assay for Inhibitors of the Human Apurinic/apyrimidinic Endonuclease 1 (APE1) (AID 1705;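 note: TAMRA fluorescence gain over two minutes as APE1 cuts a quenched THF abasic duplex; % is set by controls: 0 for no effect and ±100 for the full control effect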). In a few lines:
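Endonuclease activity of human APE1 is followed as dequenching when the enzyme incises a tetrahydrofuran abasic site in a short duplex labelled 5'-TAMRA/3'-BHQ-2 (50 nM final), after 15 min enzyme–compound preincubation at room temperature.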
In general terms: In qHTS, concentration-response curves come from the screen itself.

Experiment [3] in a line: Counterscreen for APE1 Inhibitors: Fluorescent Dye Displacement Validation Assay (AID 1707).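 Note: plate controls were ThO with dsDNA and no compound for no effect and ThO without dsDNA for full effect.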 Put shortly: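 Thiazole Orange displacement from dsDNA: 250 nM ThO with 50 nM TAMRA-labelled abasic-site (tetrahydrofuran) duplex in 50 mM Tris-HCl pH7.5, 50mM NaCl, 2 mM MgCl2, 0.01% Tween-20. Loss of endpoint fluorescence (ex 480 nm, em 540 nm) flags DNA binders.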
A general note: The purpose of a counterscreen is to sort out artefacts and off-target activity.

Experiment [4] in a line: qHTS for differential inhibitors of proliferation of Plasmodium falciparum line 7G8 (AID 1815).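 For activity change, negative = inhibition: plate controls were vehicle wells for no effect and reference inhibitor wells for full effect.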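 Note: parasite growth measured after three days of incubation.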 Note: potency is the fitted concentration of half-maximal effect.
Experiment [5] is described as follows: qHTS for differential inhibitors of proliferation of Plasmodium falciparum line GB4 (AID 1816).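 For activity change, negative = inhibition: 0% = vehicle DMSO and -100% = reference inhibitor.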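 Note: parasite growth measured after 72 h incubation.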 Note: potency is the fitted concentration of half-maximal effect. As to conditions: Potency: Plasmodium falciparum GB4 proliferation inhibition.
Experiment [6] can be described thus: qHTS for differential inhibitors of proliferation of Plasmodium falciparum line 3D7 (AID 1876). Note: potency is the fitted concentration of half-maximal effect.
The target in experiment [7] is Alpha-galactosidase A (Homo sapiens) (UniProt P06280). Put plainly: Counterscreen for Glucocerebrosidase Inhibitors: qHTS Assay for Human alpha-Galactosidase at pH 4.5 (AID 992). Note: 0% is about no effect. Put shortly: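 Enzyme at 2 nM final was combined with compound (0.7 nM to 77 uM) and 80 uM 4-methylumbelliferyl alpha-D-galactopyranoside in 50 mM citric acid, 0.005% Tween-20, pH 4.5. After 20 min at room temperature, fluorescence was read (Ex 365/Em 440 nm); AC50 came from Hill fits.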
Chain of Alpha-galactosidase A (Homo sapiens) (P06280 whole entry, looked up): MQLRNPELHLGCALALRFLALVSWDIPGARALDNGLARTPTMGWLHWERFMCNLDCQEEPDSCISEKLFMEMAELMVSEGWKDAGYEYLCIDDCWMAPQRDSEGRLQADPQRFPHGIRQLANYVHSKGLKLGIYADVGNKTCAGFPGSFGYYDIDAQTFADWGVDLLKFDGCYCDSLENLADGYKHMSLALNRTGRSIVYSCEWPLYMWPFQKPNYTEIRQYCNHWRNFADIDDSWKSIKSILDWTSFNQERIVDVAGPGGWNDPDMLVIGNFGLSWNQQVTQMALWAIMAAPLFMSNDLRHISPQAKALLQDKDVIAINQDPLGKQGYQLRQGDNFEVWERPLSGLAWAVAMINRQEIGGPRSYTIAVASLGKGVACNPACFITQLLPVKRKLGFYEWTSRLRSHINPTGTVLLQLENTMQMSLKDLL

Experiment [8] deals with alpha-glucosidase (Oryza sativa, rice) (UniProt Q653V4). Kind of experiment: Counterscreen for Glucocerebrosidase Inhibitors: qHTS Assay for Rice alpha-Glucosidase at pH 5.0 (AID 997).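 Note: 0% = full activity with enzyme and -100% = basal without enzyme.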 Put shortly:
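Rice alpha-glucosidase (4 nM final) with 400 uM 4-methylumbelliferyl-alpha-D-glucopyranoside in citrate buffer pH 5.0, 20 min at room temperature, stopped at pH 10; fluorescence 365/440 nm, compounds 0.7 nM–77 uM, AC50 from Hill fits.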

A short description of experiment [9]: qHTS Assay for Lipid Storage Modulators (AID 1519; calls by dose curve; for activity change, negative = inhibition: % is set by controls: 0 for no effect and ±100 for the full control effect). As to conditions: Drosophila S3 cells, BODIPY lipid droplet/cell ratio, laser cytometry, cells loaded with oleic acid. Put shortly:
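Cells seeded at 5,000 per well were treated with compounds over a concentration series and loaded with oleic acid (400 uM, as added). Lipid droplet fluorescence (488 nm excitation, 500-530 nm channel) was read by laser-scanning cytometry and normalized to 20 uM Triacsin C.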

Experiment [10] addresses Endonuclease 4 (Escherichia coli (strain K12)) (UniProt P0A6C1). Put plainly: Counterscreen for APE1 Inhibitors: qHTS Validation Assay for Inhibitors of Endonuclease IV (AID 1708). Note: % is set by controls: 0 for no effect and ±100 for the full control effect. In a few lines: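 E. coli EndoIV at 2 nM final, preincubated 15 min at room temperature with compound, then 50 nM TAMRA/BHQ-2 THF abasic-site duplex added. Buffer: 50 mM Tris-HCl pH 7.5, 50 mM NaCl, 2 mM MgCl2, 1 mM DTT, 0.01% Tween-20. Kinetic fluorescence increase, third minus first read.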

Experiment [11] in a line: Cell Viability - LYMP2-018 (AID 985).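 Note: potency is the fitted concentration of half-maximal effect; compound exposure lasted 24 hr at 37 °C; nearly all actives have a fitted effect of over 50% in size.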 Put shortly: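 Luminescent ATP signal (CellTiter-Glo, read after 30 min at room temperature) reports viable cells after 24 hr compound treatment at 37 C. Concentration-response data were fitted to the standard Hill equation for AC50.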
A short description of experiment [12]: Cell Viability - LYMP1-002 - Assay at 40 hr (AID 994). Note: potency is the fitted concentration of half-maximal effect; nearly all actives have a fitted effect of over 60% in size. In a few lines: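 Luminescent ATP signal served as the viability readout, with decreases taken as toxicity. Cells were treated with compounds across a concentration range for 40 hours at 37 C, and AC50 values came from standard Hill modeling.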
[13] abbreviates: measured here: cell count channel max response.
Where [14] appears, read: measured here: lipid channel max response.

The values below come from PubChem BioAssay (NCATS).

“And” between values parts separate entries of the source, which are not always exact repeats. Equal entries are not always repeated. Records with an inconclusive call do not appear. The source made the active and inactive calls. Unless noted, calls come from the whole dose curve; as a rule, active = well fitted curve in the direction sought with a large enough effect; inconclusive = small, poorly fitted or top-dose-only effect, or another doubt; inactive = no such curve, though single readings can be large; an effect the other way counts as inactive or inconclusive.

Chain of DNA repair nuclease/redox regulator APEX1 (Homo sapiens) (P27695 whole entry, looked up): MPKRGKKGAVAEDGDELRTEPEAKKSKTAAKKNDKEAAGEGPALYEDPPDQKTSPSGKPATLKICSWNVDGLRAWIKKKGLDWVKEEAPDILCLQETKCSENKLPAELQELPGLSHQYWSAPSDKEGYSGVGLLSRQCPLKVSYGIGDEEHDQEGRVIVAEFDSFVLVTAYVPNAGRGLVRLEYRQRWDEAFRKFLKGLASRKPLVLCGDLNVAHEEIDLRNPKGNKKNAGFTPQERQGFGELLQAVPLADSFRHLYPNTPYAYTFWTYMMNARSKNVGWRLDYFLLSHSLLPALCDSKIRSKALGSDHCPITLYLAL

Regarding `COCCOC(=O)C1=C(C)NC(C)=C(C(=O)OC(C)C)C1c1cccc([N+](=O)[O-])c1` (stereo not drawn), the result in experiment [1] and in experiment [3] was inactive. For the same compound, the Potency result in experiment [2] is “inactive”. The Potency in experiment [4] is 4.47 µM (active); in [5] it was 10 µM (active); in experiment [6], 7.94 µM (active).
Consider `CN1CCN(C2=Nc3ccccc3Oc3ccc(Cl)cc32)CC1`, for which the compound was classed as inactive in experiment [7], in [8] and in experiment [3]. In addition, the activity change, negative = inhibition is -4.84% (inactive) in experiment [9] (at 25.7 µM (top of the series)); 10% (inactive) and 2.23% (inactive) in experiment [9] (at 57.5 µM (top of the series)). Also, the max response in experiment [9] (setting [13]) was 14.9% and 0.863% and -23%; in experiment [9] (setting [14]), 7.38% and 8.12% and -19.5%. For the same compound, the Potency result in experiment [2] and in experiment [10] was “inactive” throughout. In addition, the values for the Potency in experiment [4], in experiment [5] and in experiment [6] were 7.08 µM (active), 11.2 µM (active) and 12.6 µM (active), respectively.
`CCCOc1ccccc1-c1nc2n[nH]nc2c(=O)[nH]1`: the outcome in [7], in experiment [8] and in [3] was inactive. The activity change, negative = inhibition is -0.67% (inactive) in experiment [9] (at 25.7 µM (top of the series)); 9.88% (inactive) and -1.66% (inactive) in experiment [9] (at 57.5 µM (top of the series)). Besides, the max response was 4.38% and 27.6% and 39.3% in experiment [9] (setting [13]); 5.08% and 45.2% and 35.5% in experiment [9] (setting [14]). Further, in [2], the Potency entry was “inactive”.
For the compound `CC(C)NNC(=O)c1ccncc1`, the call in [7], in experiment [8] and in experiment [3] was inactive. Besides, the activity change, negative = inhibition in experiment [9] (at 25.7 µM (top of the series)) was -0.171% (inactive); in experiment [9] (at 57.5 µM (top of the series)), 6.45% (inactive) and -0.103% (inactive). Further, the max response is 4.18% and 16.8% and -20.6% in [9] (setting [13]); 1.65% and 27.2% and -21.8% in experiment [9] (setting [14]). Also, the Potency result in experiment [2], in experiment [10], in [4], in experiment [5] and in experiment [6] was “inactive” each time.
As for `CCN1CCC[C@H]1CNC(=O)c1c(O)c(Cl)cc(Cl)c1OC`, the activity change, negative = inhibition in experiment [9] (at 57.5 µM (top of the series)) is 1.67% (inactive) and 3.44% (inactive). The max response in [9] (setting [13]) is 12.1% and 6.79%; in experiment [9] (setting [14]), 12.8% and 10.2%. Further, the Potency entry in experiment [2], in experiment [10], in experiment [4], in experiment [5] and in [6] was “inactive” each time. Further, in [3], the compound was called inactive.
Consider `COC(=O)[C@H]1[C@H]2C[C@@H]3c4[nH]c5cc(OC)ccc5c4CCN3C[C@H]2C[C@@H](OC(=O)c2cc(OC)c(OC)c(OC)c2)[C@@H]1OC`, for which the Potency in experiment [11] is 50.1 µM (active); in [12], 50.1 µM (active); in [4], 0.282 µM (active); in experiment [5], 2 µM (active); in experiment [6], 1.78 µM (active). The compound was called inactive in [7], in [8], in experiment [1] and in experiment [3]. The Potency result in experiment [2] was “inactive”.
On to `CCOC(=O)c1cnc2c(cnn2CC)c1NN=C(C)C`, for which the compound was called inactive in [7], in experiment [8] and in [1]. In addition, the Potency result in experiment [2] was “inactive”.
As to `NC/C=C/C(=O)O`, the activity change, negative = inhibition in experiment [9] (at 57.5 µM (top of the series)) was 6.98% (inactive). The max response worked out at 5.6% in [9] (setting [13]) and 13.9% in experiment [9] (setting [14]). In addition, the Potency result in [2], in [10], in experiment [4], in experiment [5] and in experiment [6] was “inactive” throughout. Moreover, the outcome in experiment [3] was inactive.
As to `Cc1ccc(/C(=C\CN2CCCC2)c2ccccn2)cc1`, in [9] (at 57.5 µM (top of the series)), the activity change, negative = inhibition is 3.64% (inactive) and 0.151% (inactive). Further, the max response in experiment [9] (setting [13]) was 7.98% and 15.3%; in experiment [9] (setting [14]), 14.1% and 15.5%. For the same compound, the Potency entry in experiment [2] and in experiment [10] was “inactive” throughout. The outcome in [3] was inactive.
As for `CC(=O)Nc1nnc(S(N)(=O)=O)s1`, the result in [7], in experiment [8] and in [3] was inactive. The values for the activity change, negative = inhibition in experiment [9] (at 25.7 µM (top of the series)) and in [9] (at 57.5 µM (top of the series)) were -1.69% (inactive) and -0.868% (inactive), respectively. Further, the max response in experiment [9] (setting [13]) was 6.43% and 19.5%; in experiment [9] (setting [14]) it was 5.21% and 17%. Further, the Potency entry in experiment [2], in [10], in [4], in experiment [5] and in experiment [6] was “inactive” throughout.
